In PubChem BioAssay (Tox21):
Records with an inconclusive call do not appear. A call without a number means that no potency is given here. Unmarked numbers belong to inactive results. The source made the active and inactive calls. Unless noted, calls follow the shape of the dose curve; as a rule, active = well fitted curve in the direction sought with a large enough effect in the repeat runs; inconclusive = weak or mixed curves; inactive = no such curve, though single readings can be large; an effect the other way counts as inactive or inconclusive.

Assays:
[1] = target: Retinoic acid receptor RXR-alpha (Homo sapiens) (UniProt P19793); assay: qHTS assay to identify small molecule agonists of the RXR signaling pathway (AID 1159527; calls by dose curve; also: nearly all actives have a fitted effect of over 35% in size)
Retinoic acid receptor RXR-alpha (Homo sapiens), sequence (P19793 whole entry, looked up): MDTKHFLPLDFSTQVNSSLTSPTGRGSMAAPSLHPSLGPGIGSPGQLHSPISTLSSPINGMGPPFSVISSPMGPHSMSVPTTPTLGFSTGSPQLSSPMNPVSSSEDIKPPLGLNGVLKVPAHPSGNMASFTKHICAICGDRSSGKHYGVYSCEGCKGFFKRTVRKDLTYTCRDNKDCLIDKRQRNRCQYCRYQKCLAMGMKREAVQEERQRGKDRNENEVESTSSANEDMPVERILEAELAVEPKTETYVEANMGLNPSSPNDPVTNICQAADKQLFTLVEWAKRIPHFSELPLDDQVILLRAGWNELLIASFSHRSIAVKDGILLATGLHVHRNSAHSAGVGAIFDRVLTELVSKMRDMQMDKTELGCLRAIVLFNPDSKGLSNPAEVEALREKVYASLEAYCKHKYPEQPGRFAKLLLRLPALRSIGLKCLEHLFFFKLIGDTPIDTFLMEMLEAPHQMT
In short: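 Read-out: beta-lactamase FRET ratio (405 nm excitation, 460 and 530 nm emission) after 2 hr substrate loading at room temperature. Cells were RXR-alpha-UAS-bla HEK 293T treated with compounds for 16 hr in 2% charcoal-stripped FBS medium.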

[2] = qHTS assay to identify small molecule agonists of the RXR signaling pathway - cell viability counter screen (AID 1159529); also: nearly all actives have a fitted effect of over 50% in size
In short: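 HEK 293T RXRa-bla cells, 2% CS-FBS; 5 h settle; cpd 16 h 37 C, 5% CO2; CellTiter-Glo 30 min RT, luminescence. Tetraoctyl ammonium bromide as positive control.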

[3] = qHTS assay to identify small molecule antagonists of the retinoid acid receptor (RAR) signaling pathway - cell viability counter screen (AID 1159551); also: nearly all actives have a fitted effect of over 35% in size
In short: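 Luminescent ATP quantitation (CellTiter-Glo) gave cell viability in C3RL4 cells exposed to test chemicals for 6 h at 37 C alongside 1 uM final retinol.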

[4] = qHTS assay to identify small molecule antagonists of the retinoic acid receptor (RAR) signaling pathway (AID 1159552; also: nearly all actives have a fitted effect of over 50% in size)
In short: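 Cells of the C3RL4 line were seeded, incubated overnight, then dosed with compounds in DMSO followed immediately by retinol (1 uM final). Six hours later luciferase detection reagent went in; signal was measured after 30 min at RT.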

[5] = qHTS assay to identify small molecule agonists of the retinoic acid receptor (RAR) signaling pathway (AID 1159553); details: C3RL4 RARE luciferase reporter, agonist, 6 h; activation: at 73.3 µM (top of the series); also: potency is read from the fitted curve at half-maximal effect
In short: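 Luminescence from a RARE-driven luciferase reporter in C3RL4 cells served as the read-out, measured after 30 min with detection reagent at room temperature. Compounds in DMSO were applied for 6 hr at 37 C following overnight seeding.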

[6] = qHTS assay to identify small molecule antagonists of the estrogen related receptor (ERR) signaling pathway from Tox21 library - cell viability counter screen (AID 1224834); also: nearly all actives have a fitted effect of over 30% in size; also: potency is read from the fitted curve at half-maximal effect
In short: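 Fluorescence from CellTiter-Fluor gives the viability read-out, taken 30 min after reagent addition. Before that, ERR cells seeded 6 h earlier were incubated with compounds for 17.5 h at 37 C.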

[7] = target: Luciferin 4-monooxygenase (Photinus pyralis) (UniProt P08659); assay: qHTS assay to identify small molecule inhibitors of firefly luciferase (AID 1224835); also: nearly all actives have a fitted effect of over 25% in size; also: potency is read from the fitted curve at half-maximal effect
Luciferin 4-monooxygenase (Photinus pyralis), sequence (P08659 whole entry, looked up): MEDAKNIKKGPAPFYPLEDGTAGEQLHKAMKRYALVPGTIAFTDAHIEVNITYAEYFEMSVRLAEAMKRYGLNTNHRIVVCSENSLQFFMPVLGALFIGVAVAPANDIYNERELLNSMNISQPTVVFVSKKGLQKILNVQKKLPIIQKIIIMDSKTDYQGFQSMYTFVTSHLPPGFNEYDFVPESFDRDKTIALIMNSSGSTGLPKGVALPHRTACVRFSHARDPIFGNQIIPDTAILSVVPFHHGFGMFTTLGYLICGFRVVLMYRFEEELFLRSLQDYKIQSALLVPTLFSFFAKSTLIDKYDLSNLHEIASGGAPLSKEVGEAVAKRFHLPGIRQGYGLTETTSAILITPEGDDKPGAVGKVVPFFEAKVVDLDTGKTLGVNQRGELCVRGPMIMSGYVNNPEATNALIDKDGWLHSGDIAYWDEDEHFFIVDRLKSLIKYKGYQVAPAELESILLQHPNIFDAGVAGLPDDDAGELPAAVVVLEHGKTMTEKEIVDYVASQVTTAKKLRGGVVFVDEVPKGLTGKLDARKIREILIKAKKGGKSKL
In short: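 Quantitative HTS format; KM concentrations of both substrates. Purified P. pyralis FLuc activity quantified from luminescence images.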

[8] = target: Nuclear receptor subfamily 1 group I member 3 (Homo sapiens) (UniProt Q14994); assay: qHTS assay to identify small molecule antagonists of the constitutive androstane receptor (CAR) signaling pathway (AID 1224838);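 also: HepG2 cells stably expressing hCAR with CYP2B6 luciferase reporter stimulated by CITCO; nearly all actives have a fitted effect of over 40% in size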
Nuclear receptor subfamily 1 group I member 3 (Homo sapiens), sequence (Q14994 whole entry, looked up): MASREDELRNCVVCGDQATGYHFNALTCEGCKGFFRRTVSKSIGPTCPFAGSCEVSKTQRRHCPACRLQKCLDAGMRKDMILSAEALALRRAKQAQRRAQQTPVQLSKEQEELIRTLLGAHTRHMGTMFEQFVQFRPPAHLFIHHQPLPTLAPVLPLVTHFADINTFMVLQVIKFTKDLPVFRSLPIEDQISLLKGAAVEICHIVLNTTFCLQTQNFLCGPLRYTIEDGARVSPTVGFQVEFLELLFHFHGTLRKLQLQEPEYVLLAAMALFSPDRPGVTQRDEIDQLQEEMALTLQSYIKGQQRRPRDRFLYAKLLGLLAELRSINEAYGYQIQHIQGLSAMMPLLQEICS
In short: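 HepG2-CYP2B6-hCAR cells; 4 h pre-incubation; cpd (15 conc) + CITCO 50 nM final; 24 h, 37 C/5% CO2; ONE-Glo, luminescence.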

[9] = target: Nuclear receptor subfamily 1 group I member 3 (Homo sapiens) (UniProt Q14994); assay: qHTS assay to identify small molecule agonists of the constitutive androstane receptor (CAR) signaling pathway (AID 1224839); also: nearly all actives have a fitted effect of over 15% in size; also: potency is read from the fitted curve at half-maximal effect;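 as to activation: HepG2 cells stably carrying human CAR and a CYP2B6 luciferase reporter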
In short: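 HepG2-CYP2B6-hCAR cells, 2500/well, 4 h pre-incubation; compounds 15 conc.; PK11195 0.75 uM final; 24 h, 37 C/5% CO2; ONE-Glo luciferase read.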

[10] = qHTS assay to identify small molecule agonists of H2AX (AID 1224845; active = well fitted activation curve with a large enough effect in the signal ratio in the repeat runs, not every such curve was filed as active; the % refers to the signal ratio)
In short: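 Wild-type CHO-K1 cells plated overnight, then exposed 3 hr at 37C to compounds at 15 concentrations (0.76% DMSO). Lysed, then HTRF anti-pH2AX(S139)-cryptate/anti-H2AX-d2 detection after 24 hr at room temperature; emissions 665 and 620 nm.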

[11] = qHTS assay to identify small molecule agonists of the hypoxia (HIF-1) signaling pathway (AID 1224846; active = well fitted activation curve with a large enough effect in the signal ratio in the repeat runs, not every such curve was filed as active; the % refers to the signal ratio)
In short: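 Cell line: CellSensor HRE-bla ME-180; 2,000 cells/well; 0.5% dialyzed FBS; 5 h preincubation; DMSO compound pin transfer; 17 h, 37C, 5% CO2; CCF4-AM added; bla FRET signal scored for activation.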

[12] = qHTS assay to identify small molecule agonists of H2AX - cell viability counter screen (AID 1224847; calls by dose curve; also: nearly all actives have a fitted effect of over 30% in size; also: potency is read from the fitted curve at half-maximal effect)
In short: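 Cells plated first: CHO-K1, 1000 per well in 10% FBS medium, incubated overnight at 37C. Then 15-point compound titration added (final DMSO 0.76%) for 3 hr. Finally CellTiter-Glo added and luminescence read.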

[13] = qHTS assay to identify small molecule antagonists of the constitutive androstane receptor (CAR) signaling pathway - cell viability counter screen (AID 1224837); also: nearly all actives have a fitted effect of over 45% in size; also: potency is read from the fitted curve at half-maximal effect
In short: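 HepG2-CYP2B6-hCAR cells, 2500/well, 4 hr pre-incubation; compound titration, 15 conc.; CITCO 50 nM final; 23 hr, 37 C/5% CO2; CellTiter-Fluor, fluorescence intensity.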

[14] = qHTS assay to identify small molecule antagonists of the estrogen related receptor signaling pathway with the pleiotropic PPARgamma coactivator (PGC) from Tox21 10K library - cell viability counter screen (AID 1224840; active = well fitted cell-killing curve with a large enough effect in the repeat runs, not every such curve was filed as active; also: nearly all actives have a fitted effect of over 40% in size)
In short: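 PGC/ERR cells, 2,000/well; 6 h pre-incubation 37 C/5% CO2; cpd in DMSO via pin tool; 17.5 h 37 C; CellTiter-Fluor, 30 min; fluorescence.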

[15] = target: Thyrotropin receptor (Homo sapiens) (UniProt P16473); assay: qHTS assay to identify small molecule agonists of the thyroid stimulating hormone receptor (TSHR) signaling pathway (AID 1224843; calls by dose curve; also: nearly all actives have a fitted effect of over 45% in size)
Thyrotropin receptor (Homo sapiens), sequence (P16473 whole entry, looked up): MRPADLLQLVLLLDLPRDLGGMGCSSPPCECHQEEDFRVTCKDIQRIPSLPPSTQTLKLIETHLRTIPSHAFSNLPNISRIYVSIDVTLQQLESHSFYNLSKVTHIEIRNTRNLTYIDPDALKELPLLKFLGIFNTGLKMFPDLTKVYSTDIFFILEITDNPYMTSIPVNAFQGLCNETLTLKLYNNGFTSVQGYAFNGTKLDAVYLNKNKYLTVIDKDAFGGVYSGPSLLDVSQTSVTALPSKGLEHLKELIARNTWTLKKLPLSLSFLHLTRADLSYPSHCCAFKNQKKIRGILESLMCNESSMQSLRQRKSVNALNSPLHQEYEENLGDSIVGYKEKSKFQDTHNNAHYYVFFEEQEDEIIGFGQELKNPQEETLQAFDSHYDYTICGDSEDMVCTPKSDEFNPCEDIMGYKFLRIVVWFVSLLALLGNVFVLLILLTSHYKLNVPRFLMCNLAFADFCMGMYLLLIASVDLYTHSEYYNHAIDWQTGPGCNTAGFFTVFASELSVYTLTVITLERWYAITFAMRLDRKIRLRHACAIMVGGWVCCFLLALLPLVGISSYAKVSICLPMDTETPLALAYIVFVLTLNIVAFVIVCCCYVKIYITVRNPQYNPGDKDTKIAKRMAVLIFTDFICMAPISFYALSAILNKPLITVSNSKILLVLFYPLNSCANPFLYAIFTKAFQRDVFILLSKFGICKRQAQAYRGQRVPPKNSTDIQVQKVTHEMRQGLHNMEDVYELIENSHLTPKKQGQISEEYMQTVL
In short: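 Cell line HEK293 with TSHR; density 800/well. Exposure 30 min RT. Readout HTRF cAMP (cAMP-d2/anti-cAMP-cryptate), 1 h RT before reading.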

[16] = qHTS assay to identify small molecule agonists of the hypoxia (HIF-1) signaling pathway - cell viability counter screen (AID 1224844; calls by dose curve; also: nearly all actives have a fitted effect of over 50% in size)
In short: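 ME-180 HRE-bla cells, 2,000/well, 0.5% dialyzed FBS; 5 hr settle, 17 hr compound at 37C/5% CO2; CCF4-AM reporter read first, then CellTiter-Glo luminescence after 30 min RT.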

[17] = qHTS assay to identify small molecule agonists of the constitutive androstane receptor (CAR) signaling pathway - cell viability counter screen (AID 1224836); also: nearly all actives have a fitted effect of over 45% in size
In short: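 HepG2-CYP2B6-hCAR, 2500 cells/well, 4 h pre-incubation; cpd 15 conc + PK11195 0.75 uM final; 23 h, 37 C/5% CO2; CellTiter-Fluor, fluorescence.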

[18] = qHTS assay to identify small molecule antagonists of the estrogen related receptor signaling pathway with the pleiotropic PPARgamma coactivator (PGC) from Tox21 10K library (AID 1224841; call rule not given here; also: actives are mostly falling curves and most rising ones were filed inactive; nearly all actives have a fitted effect of over 50% in size)
In short: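 PGC/ERR cell line, 2,000 cells/well; 6 h pre-incubation 37 C/5% CO2; compounds (DMSO) pinned in; 18 h, 37 C; One-Glo, 30 min RT; luminescence.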

[19] = qHTS assay to identify small molecule agonists of the estrogen related receptor signaling pathway with the pleiotropic PPARgamma coactivator (PGC) from Tox21 10K library (AID 1224842); also: nearly all actives have a fitted effect of over 15% in size
In short: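 PGC/ERR reporter cells (NTP line) were seeded 2,000 per well, rested 6 h at 37 C/5% CO2, then pin-dosed with compounds in DMSO for 18 h at 37 C; luciferase read by One-Glo luminescence after 30 min at room temperature.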

[20] = qHTS assay to identify small molecule antagonists of the estrogen related receptor (ERR) signaling pathway from Tox21 library (AID 1224848); also: nearly all actives have a fitted effect of over 50% in size; also: potency is read from the fitted curve at half-maximal effect
In short: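 Screening used an ERR reporter line supplied by NTP, exposed for 18 h at 37 C to library compounds delivered in DMSO. Signal was luciferase luminescence developed with ONE-Glo at room temperature for 30 min.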

For `COc1ccc(N=Nc2cc(C)c(N=Nc3ccc(S(=O)(=O)O)cc3)cc2OC)cc1`, the Potency [1] was “inactive”, the outcome [2] was “inactive” and the outcome [3] was “inactive”. For the same compound, the Potency [4] was “inactive”, the Potency [5] was “inactive” and the Potency [6] was 19.3 µM (active). The Potency [7] was 44.8 µM (active), the Potency [8] was “inactive” and the Potency [9] was “inactive”. The outcome [10] was “inactive”, the outcome [11] was “inactive” and the Potency [12] was 101 µM (active).
In the case of `Cc1nc([N+](=O)[O-])cn1-c1ccc([N+](=O)[O-])cc1`, the Potency [1] is reported as “inactive”, the outcome [2] is reported as “inactive” and the outcome [3] is reported as “inactive”. The Potency [4] was “inactive”, the Potency [5] was “inactive” and the Potency [7] was “inactive”. For the same compound, the Potency [13] was “inactive”, the outcome [14] was “inactive” and the outcome [15] was “inactive”. For the same compound, the outcome [16] was “inactive”, the outcome [10] was “inactive” and the outcome [11] was “inactive”. The Potency [12] was “inactive”.
For `Nc1cc(Cl)cc(S(=O)(=O)O)c1O`, the Potency [1] was “inactive”, the outcome [2] was “inactive” and the outcome [3] was “inactive”. The Potency [4] was “inactive”, the Potency [5] was “inactive” and the Potency [7] was “inactive”. For the same compound, the outcome [17] was “inactive”, the Potency [13] was “inactive” and the Potency [8] was “inactive”. For the same compound, the Potency [9] was “inactive”, the outcome [14] was “inactive” and the outcome [16] was “inactive”. The outcome [11] was “inactive” and the Potency [12] was “inactive”.
In the case of `Cc1cccc(NC(=S)N(C)C)c1`, the Potency [1] is reported as “inactive”, the outcome [2] is reported as “inactive” and the outcome [3] is reported as “inactive”. For the same compound, the Potency [4] was “inactive”, the Potency [5] was “inactive” and the Potency [7] was “inactive”. The outcome [17] was “inactive”, the Potency [13] was 61.1 µM (active) and the Potency [9] was “inactive”. The outcome [14] was “inactive”, the Potency [18] was “inactive” and the outcome [19] was “inactive”. The outcome [15] was “inactive”, the outcome [16] was “inactive” and the outcome [10] was “inactive”. The outcome [11] was “inactive” and the Potency [20] was 48.6 µM (active).
For `CC(C)(C)c1ccc(C=O)cc1`, the Potency [1] was “inactive”, the outcome [2] was “inactive” and the outcome [3] was “inactive”. The Potency [4] was “inactive”, the Potency [5] was “inactive” and the outcome [17] was “inactive”. The Potency [13] was “inactive”, the Potency [8] was “inactive” and the Potency [9] was “inactive”. The outcome [14] was “inactive”, the outcome [15] was “inactive” and the outcome [16] was “inactive”. The outcome [10] was “inactive”, the outcome [11] was “inactive” and the Potency [12] was “inactive”.
For `C[C@H]1O[C@H](O[C@H]2[C@H](O)[C@@H](O)[C@@H](O[C@H]3[C@H](O)[C@@H](O)[C@H](O)O[C@@H]3CO)O[C@@H]2CO)[C@H](O)[C@@H](O)[C@@H]1N[C@H]1C=C(CO)[C@@H](O)[C@H](O)[C@H]1O`, the Potency [1] was “inactive”, the outcome [2] was “inactive” and the outcome [3] was “inactive”. For the same compound, the Potency [4] was “inactive”, the Potency [5] was “inactive” and the Potency [6] was “inactive”. For the same compound, the Potency [13] was “inactive”, the outcome [14] was “inactive” and the outcome [10] was “inactive”. The outcome [11] was “inactive” and the Potency [12] was “inactive”.
In the case of `CC(=O)c1ccc(OCC(=O)N2CCCCC2)cc1`, the Potency [1] is reported as “inactive”, the outcome [2] is reported as “inactive” and the outcome [3] is reported as “inactive”. The Potency [4] was “inactive”, the Potency [5] was 13.3 µM (active) and the Potency [6] was “inactive”. The Potency [13] was “inactive”, the Potency [8] was “inactive” and the Potency [9] was 18.8 µM (active). For the same compound, the outcome [14] was “inactive”, the Potency [18] was “inactive” and the outcome [19] was “inactive”. The outcome [15] was “inactive”, the outcome [11] was “inactive” and the Potency [12] was “inactive”. For the same compound, the Potency [20] was “inactive”.
In the case of `CCCOCCOCCOCCO`, the Potency [1] is reported as “inactive”, the outcome [2] is reported as “inactive” and the outcome [3] is reported as “inactive”. The Potency [4] was “inactive”, the Potency [5] was “inactive” and the Potency [7] was “inactive”. For the same compound, the outcome [17] was “inactive”, the Potency [13] was “inactive” and the outcome [14] was “inactive”. For the same compound, the Potency [18] was “inactive”, the outcome [19] was “inactive” and the outcome [10] was “inactive”. The outcome [11] was “inactive”, the Potency [12] was “inactive” and the Potency [20] was “inactive”.
